Results reported in PubChem BioAssay (NCI).
Compounds without any hit were thinned out: in the full panel of roughly 83,000, 20% have a hit.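 Assay: single dose, 48 h. Readout: percent growth (0 = no net growth; negative = cell death). Active: <10.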 Calls of active or inactive are those of the source.

System: NCI-H226 lung
Assay: NCI-60 one-dose screen, 48 h (100 = growth as untreated, 0 = no growth, -100 = all killed)
Conditions: 10 µM unless noted
Procedure: Growth inhibition of the NCI-H226 human Non-Small Cell Lung tumor cell line is measured as a screen for anti-cancer activity. Cells are grown in 96 well plates and exposed to the test compound for 48 hours. Compounds are tested at a single concentration, which is 10^-5 M for most compounds. The reported endpoint is percent growth (GI% or GIPRCNT), where numbers from 0 - 100% represent growth inhibition, and numbers from -100% - 0 represent cell death. For example, a value of 40 represents 60% growth inhibition. A value of 0 means no net growth occurred over the course of the experiment. A value of -40 indicates 40% of cells at the beginning of the experiment died by the end of the experiment. A value of -100 means all cells are dead at the end of the experiment.
NCI-60 Human Tumor Cell Lines Screen was performed using the standard one-dose NCI protocol, which is described in more detail at https://dtp.cancer.gov/discovery_development/nci-60/default.htm.
Compounds with GIPRCNT values below 10 were considered active. Activity score was based on GIPRCNT using the following formula: […]
Score is 0 for GIPRCNT values of 100 or above, 50 for GIPRCNT values of 0, and 100 for GIPRCNT values of -100.

| SMILES | growth |
| --- | --- |
| CC(C)=CC(=O)N[C@@H]1CC2CCC3C(CC[C@@]4(C)C3CC[C@@H]4C(C)N(C)C)[C@@]2(C)C[C@@H]1O (stereo not given in full) | 89.1% (inactive) |
| COc1cc(-c2cc(-c3ccc(Nc4ncnc5cc(Cl)ccc45)cc3)nc(N3CCN(C)CC3)n2)cc(OC)c1OC | 50.5% (inactive) |
| O=C(/C=C/c1ccccc1)Nc1ncc(Cc2ccccc2)s1 | 60.3% (inactive) |
| Cc1cc(C)cc(Nc2ccc([N+](=O)[O-])c(NCCN3CCOCC3)n2)c1 | 22.6% (inactive) |
| Cc1nc2sc(C(=O)Nc3ccccc3)c(N)c2cc1C(=O)/C=C/c1ccccc1 | 5.17% (active) |
| NC(=S)N/N=C/c1cn(-c2ccccc2)nc1-c1cc2ccccc2oc1=O | 81.3% (inactive) |
| N#Cc1c(-c2ccccc2)c(C#N)c2c(C#N)c(N)nn2c1N | 74% (inactive) |
| COc1ccc2nc3ccccc3c(NCc3ccc(F)cc3)c2c1 | 30% (inactive) |
| CCCCc1oc2ccccc2c1C(=O)c1ccc(O)cc1 | 92.8% (inactive) |
| O=C(CSc1nnc2sc(Nc3cccc(Cl)c3)nn12)c1ccc(F)cc1 | 95.9% (inactive) |
| COc1ccc2nc(Cl)c(/C=C/C(=O)c3ccc(NC(=O)CSc4nnc(-c5ccc(Cl)c(Cl)c5)n4-c4ccccc4)cc3)cc2c1 | 96.8% (inactive) |
| Cc1ccc(-c2nc(C#N)c(S(=O)(=O)NCCO)o2)cc1 | 86.6% (inactive) |
| CCn1cc(CNc2ccc(C(=O)Nc3cc4cc(OC)c(OC)cc4c(C)n3)cc2)c(C)n1 | 20.5% (inactive) |
| CN1C(=O)N(C)C2C1NC(=S)N2/N=C/C=C/c1ccccc1[N+](=O)[O-] (stereo not given) | 28.4% (inactive) |
| CCC(CC)(N(CC(=O)O)CC(=O)O)C(CC)(CC)N(CC(=O)O)CC(=O)O | 106% (inactive) |
| C=CCOC(=O)C1=C(C)NC(=O)NC1c1c(Cl)n(C)c2ccccc12 (stereo not given) | 97.8% (inactive) |
| CCC(C)Nc1ccc(NC(C)CC)cc1 (stereo not given) | 91.3% (inactive) |
| Cn1c(O)c(C(/C=C/c2ccccc2)=Nc2ccccc2N)c(=O)n(C)c1=O | 97.9% (inactive) |
| COc1cc2cc(NCc3ccc(OC(F)F)cc3)nc(C)c2cc1OC | 75.5% (inactive) |
| O=C1OCC2=C1C(c1cccc(C(F)(F)F)c1)c1cc3c(cc1N2CCO)OCO3 (stereo not given) | 66% (inactive) |

| SMILES | growth |
| --- | --- |
| COc1ccc2[nH]cc(-c3nc(-c4cn(C)c5ccncc45)cs3)c2c1 | 106% (inactive) |
| Oc1c(Cl)cc(Cl)c2ccc(Cn3cc(-c4cccc(C(F)(F)F)c4)nn3)nc12 | 90.1% (inactive) |
| O=C1NC(=C(Cl)Cl)/C(=N/S(=O)(=O)N2CCCCC2)N1 | 89.5% (inactive) |
| CCNCc1ccc(O)c2ncccc12 | 62.4% (inactive) |
| Clc1ccc(-c2nc(-c3c[nH]c4ncccc34)cs2)cc1 | 47.7% [100 µM] (inactive) |
| CC(CN)[C@@H]1CC[C@]2(CO)CC[C@]3(C)[C@H](CC[C@@H]4[C@@]5(C)CCC(N)C(C)(C)[C@@H]5CC[C@]43C)[C@@H]12 (stereo not given in full) | 85.2% (inactive) |
| CN(C)c1ccc(/C=C/C(=O)c2ccc(Nc3nc(Nc4ccc(F)cc4)nc(Nc4ccc(Cl)cc4)n3)cc2)cc1 | 89.3% (inactive) |
| C=C1C(=O)O[C@H]2[C@H]1CC/C(CNC(=O)c1cc3ccccc3[nH]1)=C\CC[C@@]1(C)O[C@@H]21 | -42.9% (active) |
| OC(c1ccccc1)(c1ccccc1)c1ccccc1-c1ccccc1 | 91.9% (inactive) |
| CCCCCCCCCCCCCCCCCCOc1ccccc1CC(=O)NCC[N+]1(C)CCOCC1 | 69.2% (inactive) |
| COc1cc(C(=O)c2c(N)ncn2-c2ccccc2)cc(OC)c1OC | 84% (inactive) |
| O=C(N=Nc1c(O)[nH]c2ccccc12)Nc1ccc(Cl)cc1 | 95.5% (inactive) |
| Nc1c(C(=O)Nc2cccc3ncccc23)sc2nc3c(cc12)C(=O)CCC3 | 62.2% (inactive) |
| CCCCSCC(=O)c1ccccc1 | 99.6% (inactive) |
| COc1cc(-c2nc(NC(C)=O)sc2-c2ccnc(NCCNS(=O)(=O)c3ccccc3)n2)ccc1Cl | 57.1% (inactive) |
| N/C(=N\c1nc2ccccc2s1)NC(=NC1CCCCC1)NC1CCCCC1 | 77.1% (inactive) |
| Oc1c(CN2CCCC2)cc(COCc2ccccc2)c2cccnc12 | 18.1% (inactive) |
| CNC(=O)c1cc(Oc2ccc3nc(NC(=O)Nc4ccc(Cl)c(Cl)c4)sc3c2)ccn1 | 23.1% (inactive) |
| COC(=O)C1=C(C(=O)Nc2cccnc2)C2OC1(C(Cc1ccccc1)Oc1ccccc1)C1OC21 (stereo not given) | 88.4% (inactive) |
| C#CC#CC#CC#CC#CC#CC#CC#CCC1OCC(COC(=O)O[C@@H](C(=O)O[C@H]2C[C@@]3(O)[C@@H](OC(=O)c4ccccc4)[C@@H]4[C@]5(OC(C)=O)CO[C@@H]5C[C@H](O)[C@@]4(C)C(=O)[C@H](OC(C)=O)C(=C2C)C3(C)C)[C@@H](NC(=O)c2ccccc2)c2ccccc2)O1 (stereo not given in full) | 37.6% (inactive) |
